Reference: paper PMC7862700, “An all-to-all approach to the identification of sequence-specific readers for epigenetic DNA modifications on cytosine”

What was measured:
Assay in all cases: DAPPL (digital affinity profiling via proximity ligation, sequencing); 10 mM Tris-HCl pH 7.5, 50 mM NaCl, 1 mM DTT, 4% glycerol, room temperature, 30 min; GST-TFs on glutathione beads, 16-mer random dsDNA library, 0.1% formaldehyde crosslink after washing; high values mean tight binding
FEV = biological target: T1, FEV (Homo sapiens, UniProt Q99581 1-238); details: protein: recombinant; tags: N-terminal GST; dsDNA, one strand shown
T1 sequence: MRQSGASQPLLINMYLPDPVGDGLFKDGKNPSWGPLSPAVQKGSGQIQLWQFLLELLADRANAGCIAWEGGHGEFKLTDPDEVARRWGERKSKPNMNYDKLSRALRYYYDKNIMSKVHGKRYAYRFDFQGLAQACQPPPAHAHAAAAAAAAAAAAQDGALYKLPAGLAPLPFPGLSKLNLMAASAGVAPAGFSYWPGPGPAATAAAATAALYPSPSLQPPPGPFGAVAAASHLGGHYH
How it was run: (§1)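 Binding signal is each hexamer's read frequency for a factor divided by its frequency in the tag-only sample. The factors were GST-fused human transcription factors from yeast, captured on glutathione beads, DNA-barcoded and pooled with that sample. Pools were incubated with 200 nmole of a random double-stranded 16-mer DNA library in Tris/NaCl/DTT/glycerol buffer at room temperature for 30 min, then washed, crosslinked with 0.1% formaldehyde, proximity-ligated with BsaI/T4 ligase (1 h, 37 °C), PCR-amplified and sequenced on an Illumina NextSeq500.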

ETV5 = ETV5 (Homo sapiens, UniProt P41161 1-510); details: protein: recombinant; tags: N-terminal GST; dsDNA, one strand shown
How it was run: as §1

HSF1 = HSF1 (Homo sapiens, UniProt Q00613 1-529); details: protein: recombinant; tags: N-terminal GST; chain copies: 3; dsDNA, one strand shown
How it was run: as §1

SPIC = biological target: T2, SPIC (Homo sapiens, UniProt Q8N5J4 1-248); details: protein: recombinant; tags: N-terminal GST; dsDNA, one strand shown
T2 sequence: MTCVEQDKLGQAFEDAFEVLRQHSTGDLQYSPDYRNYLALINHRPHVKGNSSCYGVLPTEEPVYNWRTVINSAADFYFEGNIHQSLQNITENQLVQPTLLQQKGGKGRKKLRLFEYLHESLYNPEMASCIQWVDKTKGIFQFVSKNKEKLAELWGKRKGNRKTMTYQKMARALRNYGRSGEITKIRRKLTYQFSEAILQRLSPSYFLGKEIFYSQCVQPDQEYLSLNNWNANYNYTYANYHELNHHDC
How it was run: as §1

ELF4 = ELF4 (Homo sapiens, UniProt Q99607 1-663); details: protein: recombinant; tags: N-terminal GST; dsDNA, one strand shown
How it was run: as §1

ELK4 = biological target: T3, ELK4 (Homo sapiens, UniProt P28324-2 1-405); details: protein: recombinant; tags: N-terminal GST; dsDNA, one strand shown
T3 sequence: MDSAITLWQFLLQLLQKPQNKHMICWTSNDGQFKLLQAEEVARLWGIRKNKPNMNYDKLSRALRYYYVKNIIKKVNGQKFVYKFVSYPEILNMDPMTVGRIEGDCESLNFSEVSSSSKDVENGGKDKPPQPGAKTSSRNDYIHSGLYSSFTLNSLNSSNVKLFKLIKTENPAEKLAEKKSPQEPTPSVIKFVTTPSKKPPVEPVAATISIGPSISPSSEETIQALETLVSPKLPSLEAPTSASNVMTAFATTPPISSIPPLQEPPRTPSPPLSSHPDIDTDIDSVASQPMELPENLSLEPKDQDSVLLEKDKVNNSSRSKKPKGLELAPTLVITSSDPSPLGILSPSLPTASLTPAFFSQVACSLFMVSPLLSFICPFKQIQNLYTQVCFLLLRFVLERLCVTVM
How it was run: as §1

ETV2 = biological target: T4, ETV2 (Homo sapiens, UniProt O00321 1-342); details: protein: recombinant; tags: N-terminal GST; dsDNA, one strand shown
T4 sequence: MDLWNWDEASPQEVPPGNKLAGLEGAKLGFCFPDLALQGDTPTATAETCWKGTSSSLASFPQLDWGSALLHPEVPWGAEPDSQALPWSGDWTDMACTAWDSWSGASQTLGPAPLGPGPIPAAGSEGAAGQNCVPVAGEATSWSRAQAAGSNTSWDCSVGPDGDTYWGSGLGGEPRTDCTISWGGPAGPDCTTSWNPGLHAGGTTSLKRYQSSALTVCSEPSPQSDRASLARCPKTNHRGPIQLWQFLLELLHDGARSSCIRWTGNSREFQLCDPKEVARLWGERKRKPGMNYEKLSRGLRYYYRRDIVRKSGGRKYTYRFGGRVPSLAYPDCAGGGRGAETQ
How it was run: as §1

ELF3 = biological target: T5, ELF3 (Homo sapiens, UniProt P78545 1-371); details: protein: recombinant; tags: N-terminal GST; dsDNA, one strand shown
T5 sequence: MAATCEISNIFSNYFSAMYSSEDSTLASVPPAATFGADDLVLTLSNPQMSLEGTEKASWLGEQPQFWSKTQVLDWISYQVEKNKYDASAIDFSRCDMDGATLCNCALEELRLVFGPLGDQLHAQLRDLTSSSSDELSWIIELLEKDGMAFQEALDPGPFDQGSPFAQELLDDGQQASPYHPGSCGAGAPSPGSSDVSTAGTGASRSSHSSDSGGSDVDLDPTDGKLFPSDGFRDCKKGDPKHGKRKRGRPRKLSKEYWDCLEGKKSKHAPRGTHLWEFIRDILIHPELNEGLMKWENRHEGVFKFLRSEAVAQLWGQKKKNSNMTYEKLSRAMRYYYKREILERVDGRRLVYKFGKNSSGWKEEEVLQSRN
How it was run: as §1

CRX = CRX (Homo sapiens, UniProt O43186 1-299); details: protein: recombinant; tags: N-terminal GST; dsDNA, one strand shown
How it was run: as §1

ETV1 = ETV1 (Homo sapiens, UniProt P50549 1-477); details: protein: recombinant; tags: N-terminal GST; dsDNA, one strand shown
How it was run: as §1

ERF = biological target: T6, ERF (Homo sapiens, UniProt P50548 1-548); details: protein: recombinant; tags: N-terminal GST; dsDNA, one strand shown
T6 sequence: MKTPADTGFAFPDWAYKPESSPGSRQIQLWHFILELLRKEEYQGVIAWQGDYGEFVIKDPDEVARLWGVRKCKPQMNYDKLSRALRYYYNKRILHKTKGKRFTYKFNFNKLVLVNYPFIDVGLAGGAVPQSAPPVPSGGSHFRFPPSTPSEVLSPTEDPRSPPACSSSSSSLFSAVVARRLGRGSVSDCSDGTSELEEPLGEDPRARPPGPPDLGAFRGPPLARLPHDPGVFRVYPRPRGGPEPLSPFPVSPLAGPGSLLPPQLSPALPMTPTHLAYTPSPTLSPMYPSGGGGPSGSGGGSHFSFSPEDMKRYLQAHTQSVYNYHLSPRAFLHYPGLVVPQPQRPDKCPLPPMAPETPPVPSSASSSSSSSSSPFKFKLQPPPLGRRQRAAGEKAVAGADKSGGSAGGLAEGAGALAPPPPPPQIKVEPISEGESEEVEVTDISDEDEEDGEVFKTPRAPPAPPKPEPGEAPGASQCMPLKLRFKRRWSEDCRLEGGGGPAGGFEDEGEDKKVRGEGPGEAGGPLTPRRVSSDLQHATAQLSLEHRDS
How it was run: as §1

ETV3L = biological target: T7, ETV3L (Homo sapiens, UniProt Q6ZN32 1-361); details: protein: recombinant; tags: N-terminal GST; dsDNA, one strand shown
T7 sequence: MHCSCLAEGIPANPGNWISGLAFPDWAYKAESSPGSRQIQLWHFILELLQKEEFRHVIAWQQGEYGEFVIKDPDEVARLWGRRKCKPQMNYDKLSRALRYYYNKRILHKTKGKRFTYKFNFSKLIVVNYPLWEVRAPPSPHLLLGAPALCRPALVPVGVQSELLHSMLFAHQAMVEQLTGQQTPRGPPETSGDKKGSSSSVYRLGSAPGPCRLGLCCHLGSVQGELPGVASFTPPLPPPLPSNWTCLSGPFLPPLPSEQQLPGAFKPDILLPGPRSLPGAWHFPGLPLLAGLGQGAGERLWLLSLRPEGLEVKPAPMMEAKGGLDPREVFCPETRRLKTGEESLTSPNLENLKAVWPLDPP
How it was run: as §1

ETS2 = biological target: T8, ETS2 (Homo sapiens, UniProt P15036 1-469); details: protein: recombinant; tags: N-terminal GST; dsDNA, one strand shown
T8 sequence: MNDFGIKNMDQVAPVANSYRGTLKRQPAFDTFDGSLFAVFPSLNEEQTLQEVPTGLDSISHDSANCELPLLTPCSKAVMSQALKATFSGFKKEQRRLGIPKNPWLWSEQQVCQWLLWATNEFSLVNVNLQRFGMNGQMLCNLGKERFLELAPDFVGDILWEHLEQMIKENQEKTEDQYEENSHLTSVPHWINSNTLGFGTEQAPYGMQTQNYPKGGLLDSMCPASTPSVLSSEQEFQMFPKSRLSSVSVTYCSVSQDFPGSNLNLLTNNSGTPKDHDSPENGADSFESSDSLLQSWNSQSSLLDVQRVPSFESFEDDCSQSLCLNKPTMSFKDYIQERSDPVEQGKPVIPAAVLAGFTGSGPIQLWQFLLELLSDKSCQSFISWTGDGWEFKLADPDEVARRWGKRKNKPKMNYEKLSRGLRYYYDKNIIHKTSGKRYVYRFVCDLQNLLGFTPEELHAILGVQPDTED
How it was run: as §1

SPDEF = biological target: T9, SPDEF (Homo sapiens, UniProt O95238 1-335); details: protein: recombinant; tags: N-terminal GST; dsDNA, one strand shown
T9 sequence: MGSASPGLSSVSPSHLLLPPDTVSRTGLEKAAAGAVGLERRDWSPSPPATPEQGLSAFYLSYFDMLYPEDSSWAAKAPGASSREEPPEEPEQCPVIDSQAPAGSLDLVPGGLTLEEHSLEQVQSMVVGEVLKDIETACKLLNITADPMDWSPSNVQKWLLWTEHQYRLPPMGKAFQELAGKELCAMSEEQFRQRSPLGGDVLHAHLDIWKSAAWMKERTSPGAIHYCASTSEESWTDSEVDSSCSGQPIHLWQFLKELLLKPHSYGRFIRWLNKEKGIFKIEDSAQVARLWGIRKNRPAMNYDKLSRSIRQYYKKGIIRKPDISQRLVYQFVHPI
How it was run: as §1

ETV7 = biological target: T10, ETV7 (Homo sapiens, UniProt Q9Y603 1-341); details: protein: recombinant; tags: N-terminal GST; dsDNA, one strand shown
T10 sequence: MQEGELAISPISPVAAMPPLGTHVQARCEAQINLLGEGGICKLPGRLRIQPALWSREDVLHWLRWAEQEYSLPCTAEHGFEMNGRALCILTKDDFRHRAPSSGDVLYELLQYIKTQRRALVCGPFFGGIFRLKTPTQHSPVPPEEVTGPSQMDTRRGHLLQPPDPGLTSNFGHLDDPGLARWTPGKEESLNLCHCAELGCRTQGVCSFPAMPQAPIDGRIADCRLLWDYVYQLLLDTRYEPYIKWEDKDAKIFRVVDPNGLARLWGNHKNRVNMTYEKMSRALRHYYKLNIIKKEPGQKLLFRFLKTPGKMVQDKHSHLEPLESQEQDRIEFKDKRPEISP
How it was run: as §1

ELF5 = biological target: T11, ELF5 (Homo sapiens, UniProt Q9UKW6-2 1-255); details: protein: recombinant; tags: N-terminal GST; dsDNA, one strand shown
T11 sequence: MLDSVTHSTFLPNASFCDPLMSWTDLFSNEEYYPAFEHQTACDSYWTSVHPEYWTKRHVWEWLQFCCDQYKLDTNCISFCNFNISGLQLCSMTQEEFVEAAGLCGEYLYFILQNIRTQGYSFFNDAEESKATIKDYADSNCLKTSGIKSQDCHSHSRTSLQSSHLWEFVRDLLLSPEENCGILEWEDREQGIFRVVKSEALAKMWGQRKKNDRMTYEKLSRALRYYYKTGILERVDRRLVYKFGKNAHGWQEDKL
How it was run: as §1

ETV3 = biological target: T12, ETV3 (Homo sapiens, UniProt P41162-2 1-143); details: protein: recombinant; tags: N-terminal GST; dsDNA, one strand shown
T12 sequence: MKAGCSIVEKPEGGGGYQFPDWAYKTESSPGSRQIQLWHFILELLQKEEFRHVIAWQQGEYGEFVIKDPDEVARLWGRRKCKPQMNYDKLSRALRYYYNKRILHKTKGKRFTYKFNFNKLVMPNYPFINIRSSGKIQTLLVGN
How it was run: as §1

ETV6 = ETV6 (Homo sapiens, UniProt P41212 1-452); details: protein: recombinant; tags: N-terminal GST; dsDNA, one strand shown
How it was run: as §1

Chain of ETV5 (P41161 whole entry): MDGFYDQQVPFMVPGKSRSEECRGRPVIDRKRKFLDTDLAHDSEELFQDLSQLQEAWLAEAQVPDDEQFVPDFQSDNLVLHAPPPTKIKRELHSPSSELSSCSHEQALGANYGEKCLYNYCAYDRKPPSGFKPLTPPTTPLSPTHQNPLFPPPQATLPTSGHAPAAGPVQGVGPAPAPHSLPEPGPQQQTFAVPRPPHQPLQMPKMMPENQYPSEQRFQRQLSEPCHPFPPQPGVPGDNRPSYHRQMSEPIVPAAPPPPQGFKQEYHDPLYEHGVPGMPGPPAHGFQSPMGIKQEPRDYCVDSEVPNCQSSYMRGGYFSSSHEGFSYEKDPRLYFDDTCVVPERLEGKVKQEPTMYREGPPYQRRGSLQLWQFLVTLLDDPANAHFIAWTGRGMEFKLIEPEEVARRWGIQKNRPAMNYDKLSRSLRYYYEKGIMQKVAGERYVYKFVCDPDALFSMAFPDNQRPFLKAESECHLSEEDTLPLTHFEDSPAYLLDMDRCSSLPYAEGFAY
Chain of ETV6 (P41212 whole entry): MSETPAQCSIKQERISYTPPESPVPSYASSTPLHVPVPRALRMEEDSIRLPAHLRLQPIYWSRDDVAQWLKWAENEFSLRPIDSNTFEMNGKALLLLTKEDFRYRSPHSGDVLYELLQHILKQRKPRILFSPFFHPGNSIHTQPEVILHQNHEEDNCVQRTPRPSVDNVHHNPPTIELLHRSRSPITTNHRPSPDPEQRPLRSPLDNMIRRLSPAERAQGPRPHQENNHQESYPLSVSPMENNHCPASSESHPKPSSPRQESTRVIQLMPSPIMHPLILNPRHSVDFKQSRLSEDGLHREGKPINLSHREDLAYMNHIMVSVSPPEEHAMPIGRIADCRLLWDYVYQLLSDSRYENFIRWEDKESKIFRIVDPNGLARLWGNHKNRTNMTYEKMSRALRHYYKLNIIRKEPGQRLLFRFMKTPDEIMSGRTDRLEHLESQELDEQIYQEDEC
Chain of HSF1 (Q00613 whole entry): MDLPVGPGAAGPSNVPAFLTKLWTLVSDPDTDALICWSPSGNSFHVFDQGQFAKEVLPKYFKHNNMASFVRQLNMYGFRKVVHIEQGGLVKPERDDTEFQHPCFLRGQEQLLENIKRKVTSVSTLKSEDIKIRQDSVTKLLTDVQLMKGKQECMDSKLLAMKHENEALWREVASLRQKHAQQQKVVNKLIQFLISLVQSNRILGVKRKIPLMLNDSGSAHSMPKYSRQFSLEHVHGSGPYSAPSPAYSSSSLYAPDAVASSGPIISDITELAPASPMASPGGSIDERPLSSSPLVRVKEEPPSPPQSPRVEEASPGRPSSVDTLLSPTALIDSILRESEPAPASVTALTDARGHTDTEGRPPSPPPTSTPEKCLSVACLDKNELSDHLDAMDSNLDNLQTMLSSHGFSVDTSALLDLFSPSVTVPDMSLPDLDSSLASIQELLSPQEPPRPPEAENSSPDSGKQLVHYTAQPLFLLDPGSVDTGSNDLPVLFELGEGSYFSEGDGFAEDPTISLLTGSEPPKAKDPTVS
Chain of ELF4 (Q99607 whole entry): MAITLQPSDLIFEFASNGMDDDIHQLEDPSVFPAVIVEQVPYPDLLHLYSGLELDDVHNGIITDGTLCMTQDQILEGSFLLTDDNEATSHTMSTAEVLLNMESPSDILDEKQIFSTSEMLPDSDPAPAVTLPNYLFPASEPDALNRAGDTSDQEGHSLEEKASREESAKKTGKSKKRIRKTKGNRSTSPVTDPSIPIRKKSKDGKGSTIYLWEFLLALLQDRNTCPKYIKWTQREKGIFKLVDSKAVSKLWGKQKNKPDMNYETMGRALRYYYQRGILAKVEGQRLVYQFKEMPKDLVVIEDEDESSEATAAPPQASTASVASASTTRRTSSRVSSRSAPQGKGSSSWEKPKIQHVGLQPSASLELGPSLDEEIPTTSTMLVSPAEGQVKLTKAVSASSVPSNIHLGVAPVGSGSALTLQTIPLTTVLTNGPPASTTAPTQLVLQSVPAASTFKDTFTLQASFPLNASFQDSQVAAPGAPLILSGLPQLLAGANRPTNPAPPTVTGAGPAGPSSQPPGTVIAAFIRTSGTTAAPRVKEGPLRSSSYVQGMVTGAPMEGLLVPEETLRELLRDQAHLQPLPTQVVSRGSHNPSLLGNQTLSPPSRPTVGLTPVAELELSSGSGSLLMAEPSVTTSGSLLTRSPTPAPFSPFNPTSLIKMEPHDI
Chain of ETV1 (P50549 whole entry): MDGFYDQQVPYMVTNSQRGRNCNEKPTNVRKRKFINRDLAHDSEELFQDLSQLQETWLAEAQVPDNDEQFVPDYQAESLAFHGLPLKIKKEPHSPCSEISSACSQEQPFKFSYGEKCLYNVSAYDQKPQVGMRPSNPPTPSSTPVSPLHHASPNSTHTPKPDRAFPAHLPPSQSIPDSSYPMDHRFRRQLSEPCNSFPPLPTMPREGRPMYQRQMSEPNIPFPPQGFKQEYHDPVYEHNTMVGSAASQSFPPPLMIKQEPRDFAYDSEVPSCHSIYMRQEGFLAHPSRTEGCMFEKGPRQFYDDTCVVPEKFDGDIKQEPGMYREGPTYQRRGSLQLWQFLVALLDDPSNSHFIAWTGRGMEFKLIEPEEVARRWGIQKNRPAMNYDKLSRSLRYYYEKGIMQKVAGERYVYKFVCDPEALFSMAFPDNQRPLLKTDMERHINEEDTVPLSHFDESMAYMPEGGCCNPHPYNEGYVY
Chain of CRX (O43186 whole entry): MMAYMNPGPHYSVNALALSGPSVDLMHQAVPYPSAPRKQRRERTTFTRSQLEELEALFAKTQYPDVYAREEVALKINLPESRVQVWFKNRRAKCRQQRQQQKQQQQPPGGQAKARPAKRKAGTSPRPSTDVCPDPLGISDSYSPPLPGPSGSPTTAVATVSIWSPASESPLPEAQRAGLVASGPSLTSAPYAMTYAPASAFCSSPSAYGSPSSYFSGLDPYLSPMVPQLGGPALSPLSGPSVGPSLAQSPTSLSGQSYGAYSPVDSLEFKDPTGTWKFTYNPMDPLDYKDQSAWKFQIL

In the case of TATCGA, the binding signal (FEV) is reported as 1.2 fold enrichment (6-mer frequency, TF over GST control), the binding signal (ETV5) is reported as 1.29 fold enrichment (6-mer frequency, TF over GST control) and the binding signal (HSF1) is reported as 1.83 fold enrichment (6-mer frequency, TF over GST control). The binding signal (SPIC) was 1.28 fold enrichment (6-mer frequency, TF over GST control), the binding signal (ELF4) was 1.34 fold enrichment (6-mer frequency, TF over GST control) and the binding signal (ELK4) was 1.37 fold enrichment (6-mer frequency, TF over GST control). The binding signal (ETV2) was 1.44 fold enrichment (6-mer frequency, TF over GST control), the binding signal (ELF3) was 1.55 fold enrichment (6-mer frequency, TF over GST control) and the binding signal (CRX) was 1.59 fold enrichment (6-mer frequency, TF over GST control). For the same sequence, the binding signal (ETV1) was 1.31 fold enrichment (6-mer frequency, TF over GST control), the binding signal (ERF) was 1.38 fold enrichment (6-mer frequency, TF over GST control) and the binding signal (ETV3L) was 1.41 fold enrichment (6-mer frequency, TF over GST control). For the same sequence, the binding signal (ETS2) was 1.44 fold enrichment (6-mer frequency, TF over GST control), the binding signal (SPDEF) was 1.34 fold enrichment (6-mer frequency, TF over GST control) and the binding signal (ETV7) was 1.32 fold enrichment (6-mer frequency, TF over GST control). The binding signal (ELF5) was 1.18 fold enrichment (6-mer frequency, TF over GST control), the binding signal (ETV3) was 1.25 fold enrichment (6-mer frequency, TF over GST control) and the binding signal (ETV6) was 1.35 fold enrichment (6-mer frequency, TF over GST control).
